According to paper PMC5540273 (PLoS ONE, 2017):

tested on: p38-delta; conditions: concentration: 1 μM, replicates: in singlicate; n = 1
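Further: KINOMEscan kinase panel screen.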

| Compound | %Inh |
| --- | --- |
| Cc1ccc(-c2nc(Nc3ccncc3)c3ccccc3n2)s1 [GSK189015] | 49% |
| CNc1nc(-c2ccc3c(N)n[nH]c3c2)cc(N2C[C@@H](C(=O)NC3CCCCC3)OC[C@H]2C)n1 [GSK2375584] | 42% |
| Cn1cnc2c(N)ncnc21 [SKF-97623] | 4% |
| Fc1ccc(-c2nc[nH]c2-c2ccncc2)cc1 [SB-217360] | 0% |
| COc1cccc(NC(=O)Nc2ccc(C)c(-c3ccc(C(=O)Nc4ccncc4)cc3)c2)c1 [GSK1398474] | 28% |
| Nc1ncnc2occ(-c3ccc4c(c3)CCN4C(=O)Cc3cc(F)ccc3F)c12 [GSK2645446] | 24% |
| COc1ccc(CSc2nnc(-c3ccc4nccn4c3)o2)cc1C(F)(F)F | 0% |
| Cc1cccc2c(-c3ccncn3)c(-c3ccc(F)cc3)nn12 [GW515532] | 15% |
| Cc1ccccc1-c1cc(-c2c[nH]nc2-c2ccccn2)ccn1 [GW680061] | 28% |
| CCCCc1nn2ncccc2c1-c1ccnc(NC2CC2)n1 [GW684374] | 40% |
| CCn1c(-c2ccccc2)nc2cnccc21 [SB-733416] | 56% |
| Cn1cncc1-c1cc2c(Nc3ccc(OCc4ccccc4)cc3)ncnc2cn1 [GW281179] | 52% |
| Cc1c(Cn2c3ccccc3n3c(=O)cc(N4CCOCC4)nc23)cccc1C(F)(F)F [GSK2306394] | 17% |
| CS(=O)(=O)CCNCc1nc(-c2ccc3ncnc(Nc4ccc(OCc5ccccc5)c(Cl)c4)c3c2)cs1.Cl [GW582764] | 37% |
| COC(=O)C(NC(=O)NC1CCN(c2ccnc(Nc3ccc(F)cc3)n2)C1)c1ccccc1 (stereo not shown) [GSK1379712] | 37% |
| Cc1ccc(NC(=O)Nc2ccc(Cl)c(C(F)(F)F)c2)cc1-c1ccc(C(=O)Nc2ccncc2)cc1 [GSK1398470] | 0% |
| COc1ccc(-c2coc3ccc(-c4nnc(C)o4)cc23)cc1 | 0% |
| COC(=O)c1cccc(NC(=O)NC2CCN(c3ccnc(Nc4ccc(OC)cc4)n3)C2)c1 (stereo not shown) [GSK1379746] | 6% |
| CC(=O)c1c(C)c2cnc(Nc3ccn(C)n3)nc2n(C2CCCC2)c1=O | 15% |

| Compound | %Inh |
| --- | --- |
| CC(=O)c1c(C)c2cnc(Nc3ccc(N4CCNCC4)cn3)nc2n(C2CCCC2)c1=O | 22% |
| CNC(=O)c1ccc(C)c(-n2c(C)cc(OCc3ccc(F)cc3F)c(Br)c2=O)c1 | 0% |
| FC(F)(F)c1ccccc1-c1cc(-c2c[nH]nc2-c2ccccn2)ccn1 [GW679396] | 17% |
| CCn1c(-c2c(N)noc2C)nc2cnccc21 [SB-737856] | 16% |
| Fc1ccc(-c2nn3cccc(F)c3c2-c2ccncc2)cc1 [GW475620] | 21% |
| CS(=O)(=O)Cc1ccc(Nc2nccc(-c3c(-c4cccc(NC(=O)C5CCCCC5)c4)nn4ncccc34)n2)cc1 [GSK350559] | 0% |
| CC(C)c1cc(-c2ccc3c(N)n[nH]c3c2)nc(N)n1 [GSK2250882] | 18% |
| Nc1cccc(-c2ccc3c(N)n[nH]c3c2)n1 [GSK2192730] | 22% |
| COc1nccc(-c2c(-c3ccc(F)cc3)ncn2CCCN2CCOCC2)n1 [SB-282852] | 0% |
| Cc1ccc(NC(=O)Nc2ccccc2)cc1-c1ccc(C(=O)Nc2ccncc2)cc1 [GSK1398471] | 19% |
| O=C(Nc1n[nH]c2nc(-c3cccs3)c(Br)cc12)C1CC1 [SB-735297] | 0% |
| O=C(Nc1n[nH]c2nc(-c3cccs3)c(Br)cc12)C1CCCC1 [SB-743341] | 24% |
| O=c1cc(N2CCOCC2)nc2n(Cc3ccccc3F)ccn12 [GSK2297428] | 26% |
| Cl.Cl.Cl.N#Cc1ccc(CCNc2nccc(-c3cccc(CN4CCNCC4)c3)n2)cc1 [GSK2137462] | 49% |
| CSc1ccc(-c2nc3n(c2-c2ccncc2)CCC3)cc1 [SKF-105561] | 0% |
| Cc1ccc(NC(=O)Nc2ccccc2F)cc1-c1ccc(C(=O)Nc2ccncc2)cc1 [GSK1398477] | 36% |
| CCc1ccc(-c2ccc3c(c2)-c2n[nH]cc2S(=O)(=O)N3C)cc1 | 0% |
| COc1ccc(Nc2nccc(N3CCC(NC(=O)c4cc5ccccc5s4)C3)n2)cc1 (stereo not shown) [GSK1379738] | 42% |
